HCMV antiviral – qHTS Assay for inhibitors of the human cytomegalovirus (HCMV); HFF cells, HCMV-luciferase reporter, 72 h; hits give low values; activity change, negative = inhibition, % at 57.5 µM; 4.5% of 410,000 active; in the data active = activity change below about -60%; inconclusive = no clear call, values can overlap the other calls; inactive = above about -39%; also: % is scaled to controls: 0 for no effect and ±100 for the full control effect
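Two-dose cell screen: HFF monolayers treated with compounds and infected with luciferase-expressing HCMV at 1 PFU/cell, 72 h at 37C, then lysed for luciferase measurement.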
HCV inhibitor – qHTS Assay for Inhibitors of Hepatitis C Virus (HCV). Potency, µM (doses to about 41.8 µM), inactives show at the highest dose activity change, negative = inhibition, most hits filed as inhibitors. Huh7.5.1 HCVcc-Cre infection, luciferase reporter, 44 h. 3.4% of 340,000 active; also: potency is read from the fitted curve at half-maximal effect; % is scaled to controls: 0 for no effect and ±100 for the full control effect
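Antiviral activity was scored by luciferase reporter output from cells infected with HCVcc-Cre (~0.5 moi) in presence of compound, 44 h infection period, cells seeded 1,000/well 4 h prior.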
Shiga toxin inh – A qHTS for Small Molecule Inhibitors of Shiga Toxin; Vero cells, Shiga toxin protein synthesis inhibition reporter; inhibition, % at 38.7 µM; 9.2% of 290,000 active; in the data active = inhibition mostly above about 28%, no sharp cut-off; inactive = mostly below about 43%; also: 0% is about no effect
Pf growth 48h – Primary qHTS for delayed death inhibitors of the malarial parasite plastid, 48 hour incubation. P. falciparum luciferase growth in erythrocytes, 48 h. Potency, µM (doses to about 28.7 µM), for the others: at the top dose activity change, negative = inhibition, hits mostly inhibitors. 5.9% of 310,000 active. AID 504832, 2011; also: potency is read from the fitted curve at half-maximal effect; % is scaled to controls: 0 for no effect and ±100 for the full control effect
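Growth was read as firefly luciferase luminescence after a 48 h, 37 C, 5% CO2 exposure of compounds to reporter-bearing P. falciparum cultures (0.1% parasitemia, 2% hematocrit final) in Albumax-supplemented RPMI 1640.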
Cycloheximide cs – Cycloheximide Counterscreen for Small Molecule Inhibitors of Shiga Toxin | max response, % | cell reporter, cycloheximide protein synthesis inhibition counterscreen | 12% of 300,000 active | AID 2314, 2010; in the data active = max response mostly above about 13%, no sharp cut-off; inactive = mostly below about 14%; also: read at 38.3 µM for the half of the compounds with a filed dose; 0% is about no effect
Pf growth 96h – Primary qHTS for delayed death inhibitors of the malarial parasite plastid, 96 hour incubation. 6.9% of 320,000 active. Potency, µM (highest dose often 28.7 µM), for the others: top-dose activity change, negative = inhibition, hits mostly inhibitors. P. falciparum luciferase reporter growth, 96 h; also: potency is read from the fitted curve at half-maximal effect; % is scaled to controls: 0 for no effect and ±100 for the full control effect
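P. falciparum expressing integrated firefly luciferase grown in erythrocytes (2% hematocrit, 0.05% parasitemia final) with compounds for 96 hours at 37 C, 5% CO2. Growth inhibition read as loss of luminescence after adding luciferase detection reagent.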
* marks the source's active call; other numbers are inactive results; ? = inconclusive; / = no result shown; [ ] = remark or other dose. Shown are actives, neighbours in structure and some others; about 21% of the full set was active somewhere. Unless noted, calls follow the shape of the dose curve; as a rule, active = well fitted inhibition curve with a large enough effect; inconclusive = small, poorly fitted or top-dose-only effect, or another doubt; inactive = no such curve, though single readings can be large or run the other way.

SMILES | HCMV antiviral | HCV inhibitor | Shiga toxin inh | Pf growth 48h | Cycloheximide cs | Pf growth 96h
Cc1ccc(C(=O)O)cc1-n1c(=O)n(Cc2ccccc2)c(=O)c2[nH]cnc21 | -7 | 24% | -7 | -4% | 1 | -8%
CN(C)CCNC(=O)NC1CCCCC1 | -33 | 10% | -11 | / | -1 | -23%
O=C1c2cccc3c(N4CCCCC4)ccc(c23)C(=O)N1c1ccccc1O | -96* | ? | 19 | -5% | -1 | 26%
CCc1c(CN2CCN(c3cccc(C)c3)C(C)C2)csc1C (stereo not drawn) | -22 | / | / | / | / | /
Cc1nnc(N(C)C(=O)c2ccccn2)s1 | -1 | 23% | -16 | 11% | -3 | 40%
Cc1cc[n+]2cc(-c3cccc([N+](=O)[O-])c3)c(-c3cccc([N+](=O)[O-])c3)cc2c1 | 22 | 9% | 9 | 0.83µM* | -4 | 0.15µM*
CC(C)CN(C)C(=O)CCc1nnc(Cc2cccc(C(F)(F)F)c2)o1 | 90 | 0% | 109* | 39% | 47* | -5%
Cn1c(SCc2cccc(Br)c2)nnc1-c1ccccn1 | -20 | 17% | 50* | -4% | 22* | -12%
O=C(NCCNC(=O)c1ccccn1)c1ccc(Cl)cc1 | -14 | 9% | 19 | 8% | -5 | ?
COc1ccc2oc(-c3ccc(C)c(NC(=O)CSc4ccc(Cl)cc4)c3)nc2c1 | 106 | -2% | 65* | 40% | 25* | 92%
CCN1CCN(C(=S)NCCc2ccccc2)CC1 | 45 | -21% | 43* | 49% | 24* | 38%
O=C(CSc1ccc(-c2nc3ccccc3[nH]2)cn1)Nc1ccc(S(=O)(=O)N2CCCC2)cc1 | -26 | -13% | 33* | ? | 40* | ?
Cn1nc(C(=O)NCCc2ccc(Cl)cc2)c2c1-c1ccccc1S(=O)(=O)C2 | ? | ? | -2 | ? | 16 | 13%
O=C(CN1C(=O)COc2ccc(S(=O)(=O)Nc3ccccc3)cc21)NCc1ccccc1Cl | -106* | / | / | / | / | /
CCOCCCNC(=O)C(c1ccc(Cl)cc1)N(Cc1ccc2c(c1)OCO2)C(=O)c1ccc(NC(C)=O)cc1 (stereo not drawn) | -4 | / | / | / | / | /
COC(=O)c1cc2sc(Cl)cc2n1Cc1nc(-c2ccc(OC)cc2)oc1C | 21 | / | / | / | / | /
CC1(C)Cc2c(cnn2-c2ccc(F)cc2)C(NC(=O)CCc2ccncc2)C1 (stereo not drawn) | -9 | 9% | 22 | ? | 14 | -13%
COc1cc(/C=C2\C(=O)N(c3cccc(C(=O)O)c3)N=C2C)ccc1OCc1ccccc1 | 13 | / | / | / | / | /
O=C(Nc1ccc2ccccc2c1)c1ccccc1O | -99* | ? | 36* | -18% | 23* | ?
CC(=O)c1cccc(S(=O)(=O)NC2CCCCCC2)c1 | -31 | 17% | -8 | 23% | 1 | -10%
COc1ccc(OC)c(NC(=O)c2cnc3n(c2=O)CCS3)c1 | -4 | 6% | -5 | / | 9 | 8.3µM*
COc1ccc(CSC2=NCCN2)cc1Br | 5 | 4% | -9 | ? | -3 | 0%
CCC1C(C#N)=C(SCC(N)=O)NC2=C1C(=O)CC(C)(C)C2 (stereo not drawn) | 20 | -3% | -10 | 8% | -1 | -2%
CCOC(=O)CN1C(=O)CC(c2ccc([N+](=O)[O-])cc2)C1=O (stereo not drawn) | 39 | 2% | -4 | 19% | -3 | 7.4µM*
CN1C(=O)[C@@H]2C[C@@]3([C@@]45C[C@H]6C(=O)N(C)[C@@H](Cc7ccccc7)C(=O)N6[C@@H]4Nc4ccccc45)c4ccccc4N[C@H]3N2C(=O)[C@@H]1Cc1ccccc1 | -68* | ? | / | 12µM* | / | ?
SMILES | HCMV antiviral | HCV inhibitor | Shiga toxin inh | Pf growth 48h | Cycloheximide cs | Pf growth 96h
CCc1ccc(C(=O)C(C)CN2CCCCC2)cc1 (stereo not drawn) | / | / | / | -6% | / | 1.5µM*
Cc1ccccc1-c1noc(-c2cc3ccccc3oc2=O)n1 | 17 | / | / | / | / | /
CCn1cc(CN2CCN(C)C(CCO)C2)c2ccccc21 (stereo not drawn) | -24 | -9% | -5 | 5% | -1 | 13µM*
COc1ccc(-c2cc(C(=O)NCc3cccc(Cl)c3)[nH]n2)c(C)c1 | -26 | / | / | / | / | /
Cc1cc(C)c2c(=O)[nH]c(SCC(=O)Nc3ccccc3)nc2n1 | 31 | 4% | -3 | / | -2 | /
N#Cc1nc(-c2cccs2)oc1NCc1ccccc1Cl | -23 | -24% | 86* | -14% | 18* | /
CC1=C(C(=O)Nc2cccc([N+](=O)[O-])c2)C2(CCC(C)CC2)OC1=O (stereo not drawn) | 28 | 6% | 23 | ? | 3 | 0.37µM*
CC1CN(Cc2ccccc2)C(=S)N(c2ccccc2)C1=O (stereo not drawn) | -21 | 19% | / | / | / | /
OCCN1CCN(C(=S)Nc2ccccc2)CC1 | 75 | 5% | -8 | -36% | -1 | 8%
Cc1nc2ccccn2c1C(=O)NNC(=S)Nc1ccccc1 | -26 | 3% | -1 | ? | 7 | -6%
CCc1ccc(CCC(=O)Nc2ccc(Cl)cc2)o1 | -10 | 8% | 24 | 20% | 18* | 129%
COc1ccc(SC[C@H](C)CN2CC[C@H](NC(=O)OCc3ccccc3)CCC2=O)cc1 | -13 | ? | / | / | / | /
CCn1cc([N+](=O)[O-])c(C(=O)N2N=C(c3cccc4ccccc34)CC2c2ccccc2O)n1 (stereo not drawn) | 33 | 11µM* | -10 | 9.3µM* | -3 | 13µM*
COc1cc2[nH]c(=O)n(Cc3ccc(C(=O)N4CCN(c5cc(Cl)ccc5C)CC4)cc3)c(=O)c2cc1OC | -4 | / | / | / | / | /
O=C(c1ccc([N+](=O)[O-])o1)N1CCN(c2nc3ccc(F)cc3s2)CC1 | -36 | ? | / | 2.3µM* | / | 1.2µM*
CCN(CC)c1ccc(/C=N/Nc2nc(C)cc(C)n2)cc1 | ? | ? | 35 | ? | 20 | ?
CCN1CCN(c2oc(-c3ccccc3)nc2S(=O)(=O)c2ccc(C)cc2)CC1 | -5 | ? | / | 13µM* | / | 12µM*
c1ccc(CNc2ccccn2)cc1 | 14 | 1% | -6 | 0% | 1 | 258%
CCc1ccc(-n2c(=O)c3c(C)c(C(=O)N(C)C)sc3n(Cc3ccccc3F)c2=O)cc1 | 72 | / | / | / | / | /
Cc1cc(C)c2c(SC(C)C)nc(N)nc2n1 | 39 | -24% | -12 | -5% | -5 | 32%
CC(C)Oc1ccccc1C1Nc2ccccc2C(=O)N1c1ccc2c(c1)OCCO2 (stereo not drawn) | 1 | -44% | 71* | 6% | 54* | /
O=C(CSCc1ccco1)c1ccc(Cl)s1 | / | / | 108* | 103% | 25* | 12µM*
